From PubChem BioAssay (NCATS) come the findings set out here.

Values joined by “and” are separate entries in the source; they are usually repeats but may differ in a detail not shown here. Equal entries are not always repeated. Results filed as inconclusive are left out. A number with no mark means an inactive call. Active and inactive are the calls of the source. Unless noted, the call rests on the fitted dose curve; in most records, active means well fitted curve in the direction sought with a large enough effect; inconclusive means small, poorly fitted or top-dose-only effect, or another doubt; inactive means no such curve, though single readings can be large; an effect the other way counts as inactive or inconclusive.

In test [1] the target is Estrogen receptor (Homo sapiens) (UniProt P03372). The experiment in a line: qHTS assay for small molecule antagonists of estrogen receptor alpha signaling (AID 588513; active means well fitted curve in the direction sought with a large enough effect in the signal ratio, with a control signal flat, not every such curve was filed as active; the % refers to the signal ratio; further: on the % scale 0 is the no-effect control and ±100 the full control effect). The following applies: ER-alpha-UAS-bla HEK293, beta-lactamase ratio, antagonist mode; series mostly up to 76.9 µM. An outline of the steps:
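Antagonist-mode qHTS in ER-alpha-UAS-bla HEK 293 cells: compound titration, 0.5nM estradiol for 18 h, CCF4 fluorescence, Hill-derived IC50.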
A general note: Quantitative high-throughput screening tests each substance at several concentrations.

In test [2] the target is Peroxisome proliferator-activated receptor delta (Homo sapiens) (UniProt Q03181). The test is described as follows: qHTS assay for small molecule agonists of peroxisome proliferator-activated receptor delta signaling (AID 588534; calls by dose curve;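 further: 0% = DMSO basal wells and 100% = positive control agonist at 10 µM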). The following applies: HEK293T PPARdelta-UAS-bla, beta-lactamase ratio, 18 h; series mostly up to 76.7 µM. A digest of the protocol: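 Cell-based beta-lactamase reporter assay run in agonist mode: cells seeded and incubated 5 hrs at 37 C, compounds added and incubated 18 hrs at 37 C. CCF4 dye fluorescence read after 2 hrs at RT; EC50 and efficacy from Hill fits.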

For test [3], the target named is Peroxisome proliferator-activated receptor gamma (Homo sapiens) (UniProt P37231). The test is described as follows: qHTS assay for small molecule antagonists of peroxisome proliferator-activated receptor gamma signaling (AID 588537; active means well fitted inhibition curve with a large enough effect in the signal ratio, with a control signal flat, not every such curve was filed as active; the % refers to the signal ratio;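 further: reporter cells co-stimulated with 50 nM rosiglitazone agonist during compound treatment; % of control where 0% means no effect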). The following applies: HEK293 PPARg-UAS-bla, beta-lactamase ratio, antagonist mode; series mostly up to 76.8 µM. A digest of the protocol: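 Inhibitors of agonist-stimulated UAS-bla reporter activity were sought in HEK293 cells; rosiglitazone (50 nM) defined full signal and DMSO baseline. Curves fitted to Hill model gave IC50 and efficacy.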

The target of test [4] is Vitamin D3 receptor (Homo sapiens) (UniProt P11473). The test is described as follows: qHTS assay for small molecule agonists of vitamin D receptor signaling (AID 588543; calls by dose curve;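 further: 0% = DMSO basal and 100% = reference agonist control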). The following applies: HEK293T VDR-UAS-bla, beta-lactamase ratio, 16 h; series mostly up to 76.8 µM. An outline of the steps:
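Measured: β-lactamase reporter activity (CCF4, 405 nm excitation, 460/530 nm emission) in HEK293T VDR-UAS-bla cells after 16 h compound exposure at 37 °C. Normalization against 50 nM 1α,25-dihydroxyvitamin D3 and DMSO; Hill-fit EC50.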

Test [5] has as its target Retinoic acid receptor RXR-alpha (Homo sapiens) (UniProt P19793). The test is described as follows: qHTS assay for small molecule agonists of retinoid X receptor alpha signaling (AID 588544; calls by dose curve;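 further: 0% = DMSO basal wells and 100% = reference agonist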). To be noted: HEK293T RXRa-UAS-bla, beta-lactamase reporter, 18 h; series mostly up to 76.7 µM.
Test [6] has as its target Thyroid hormone receptor beta (Homo sapiens) (UniProt P10828). The experiment in a line: qHTS assay for small molecule agonists of thyroid hormone receptor beta signaling (AID 588545; calls by dose curve;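 further: 0% = DMSO only and 100% = 10 nM T3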). The following applies: TR-UAS-bla GripTite HEK 293, beta-lactamase ratio, agonist mode, 18 h, percent of T3 response, DMSO as zero; series mostly up to 76.7 µM. A digest of the protocol: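 Beta-lactamase reporter activity under TR response element control is measured in HEK 293 cells after 18 hrs compound exposure. Signal is ratiometric CCF4 fluorescence, 460/530 nm.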

For test [7] the target is unchanged. The test is described as follows: qHTS assay for small molecule antagonists of thyroid hormone receptor beta signaling (AID 588547; active means well fitted inhibition curve with a large enough effect in the signal ratio, with a control signal flat, not every such curve was filed as active; the % refers to the signal ratio;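 further: cells stimulated with 0.4 nM T3 agonist during compound exposure; on the % scale 0 is the no-effect control and ±100 the full control effect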). The following applies: TR-UAS-bla HEK293, beta-lactamase ratio, antagonist mode, 18 h. A digest of the protocol: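 Inhibition of T3-driven (0.4nM final) beta-lactamase reporter activity was measured over 0.59 nM to 92 uM compound after 18 h at 37 C. The cells were GripTite HEK293 TR-UAS-bla in charcoal/dextran-stripped serum, with CCF4 ratio read-out and IC50 from Hill fits.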

The nature of test [8]: qHTS assay for small molecule agonists of the antioxidant response element (ARE) signaling pathway (AID 651741; active means well fitted activation curve with a large enough effect in the signal ratio; the % refers to the signal ratio; further: % of control where 0% means no effect). The following applies: HepG2 ARE-bla reporter, beta-lactamase FRET ratio, 16 h; series mostly up to 96 µM. A digest of the protocol:
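Seeding 2,000 ARE-bla HepG2 cells per well preceded a 5 h incubation at 37 C/5% CO2 and a 16 h compound exposure at 37 C. Beta-lactamase reporter activity was then quantified by fluorescence after 2 h with LiveBLAzer B/G FRET substrate.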

Test [9] is described as follows: qHTS assay for small molecule activators of the p53 signaling pathway (AID 651743; active means well fitted activation curve with a large enough effect in the signal ratio, not every such curve was filed as active; the % refers to the signal ratio; further: % of control where 0% means no effect). To be noted: HCT-116 p53RE-bla, beta-lactamase FRET ratio, 16 h; activation: hits give high values. An outline of the steps:
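Screen for p53 pathway agonists uses stably transfected p53RE-bla HCT-116 cells, 4,000 per well, treated 16 h at 37 C with compounds in DMSO.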

In test [10] the target is Cytochrome P450 2D6 (Homo sapiens) (UniProt P10635). The test is described as follows: qHTS Assay for Inhibitors and Substrates of Cytochrome P450 2D6 (AID 891). Further: potency means the concentration at half of the fitted maximal effect; nearly all actives have a fitted effect of over 60% in size. The following applies: recombinant CYP2D6, luciferin-ME EGE luminescence; series mostly up to 57.1 µM. A digest of the protocol:
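Human CYP2D6 (5 nM) with 30 uM Luciferin-ME EGE (at Km) in 100 mM KPO4, compound preincubated 10 min, then NADPH regeneration system for 60 min at room temperature. Luciferin read by luminescence; normalized to 1.43 uM quinidine.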

The subject of the next test is CP268. The test is described as follows: qHTS profiling for inhibitors of Plasmodium falciparum proliferation (AID 504749). Further: nearly all actives have a fitted effect of over 60% in size. Further: potency means the concentration at half of the fitted maximal effect. The following applies: P. falciparum in erythrocytes, SYBR Green DNA, 72 h; series mostly up to 28.7 µM. An outline of the steps:
(§1)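 Three-day growth assay of blood-stage parasites in erythrocytes (0.3% parasitemia, 2.5% hematocrit) at 37 C, 5% CO2, quantified by SYBR Green DNA staining after overnight detergent lysis.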

The next test has as its system CP335. The description is as above. The following applies: P. falciparum in erythrocytes, SYBR Green DNA, 72 h; series mostly up to 12.8 µM. An outline of the steps: as §1
Another test relates to GB4. The description is as above. The following applies: P. falciparum in erythrocytes, SYBR Green DNA, 72 h; series mostly up to 28.7 µM. A digest of the protocol: as §1
The test system of another test is ICS. The description is as above. The following applies: P. falciparum in erythrocytes, SYBR Green DNA, 72 h; series mostly up to 28.7 µM. An outline of the steps:
as §1

Another test relates to JCK. The test is described as above. The following applies: P. falciparum in erythrocytes, SYBR Green DNA, 72 h; series mostly up to 28.7 µM. A digest of the protocol: as §1
In a further test the test system is PC15. The test is described as above. The following applies: P. falciparum in erythrocytes, SYBR Green DNA, 72 h; series mostly up to 28.7 µM. A digest of the protocol: as §1
The test system of the next test is W2. Described as above. To be noted: P. falciparum in erythrocytes, SYBR Green DNA, 72 h; series mostly up to 12.8 µM. An outline of the steps: as §1
The subject of a further test is CP260. Described as above. To be noted: P. falciparum in erythrocytes, SYBR Green DNA, 72 h; series mostly up to 28.7 µM. A digest of the protocol:
as §1

Sequence of Cytochrome P450 2D6 (Homo sapiens) (P10635 whole entry, looked up): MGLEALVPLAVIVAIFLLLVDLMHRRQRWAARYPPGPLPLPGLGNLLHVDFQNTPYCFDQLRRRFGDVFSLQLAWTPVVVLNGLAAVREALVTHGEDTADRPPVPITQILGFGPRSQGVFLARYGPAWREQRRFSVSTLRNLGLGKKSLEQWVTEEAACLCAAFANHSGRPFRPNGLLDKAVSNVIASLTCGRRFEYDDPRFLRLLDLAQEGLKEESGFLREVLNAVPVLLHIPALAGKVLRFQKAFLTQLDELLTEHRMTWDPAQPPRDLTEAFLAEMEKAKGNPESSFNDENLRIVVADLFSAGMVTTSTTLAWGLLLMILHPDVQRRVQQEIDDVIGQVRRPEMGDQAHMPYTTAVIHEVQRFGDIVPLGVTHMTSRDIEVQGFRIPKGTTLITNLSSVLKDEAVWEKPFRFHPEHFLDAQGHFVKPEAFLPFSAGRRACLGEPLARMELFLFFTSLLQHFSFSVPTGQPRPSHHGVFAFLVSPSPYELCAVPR
Sequence of Thyroid hormone receptor beta (Homo sapiens) (P10828 whole entry, looked up): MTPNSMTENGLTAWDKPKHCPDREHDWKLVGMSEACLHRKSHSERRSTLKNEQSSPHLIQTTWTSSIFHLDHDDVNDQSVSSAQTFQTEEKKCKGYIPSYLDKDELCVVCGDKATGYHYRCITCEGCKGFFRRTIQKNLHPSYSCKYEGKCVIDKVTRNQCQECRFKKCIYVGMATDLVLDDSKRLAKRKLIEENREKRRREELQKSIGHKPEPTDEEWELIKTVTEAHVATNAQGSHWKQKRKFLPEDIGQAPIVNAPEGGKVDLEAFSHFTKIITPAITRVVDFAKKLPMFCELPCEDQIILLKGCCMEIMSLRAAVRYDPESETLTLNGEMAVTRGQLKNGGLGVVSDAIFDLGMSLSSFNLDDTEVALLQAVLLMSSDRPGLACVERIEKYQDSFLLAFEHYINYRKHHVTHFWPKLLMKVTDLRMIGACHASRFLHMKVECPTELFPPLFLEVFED
Sequence of Peroxisome proliferator-activated receptor gamma (Homo sapiens) (P37231 whole entry, looked up): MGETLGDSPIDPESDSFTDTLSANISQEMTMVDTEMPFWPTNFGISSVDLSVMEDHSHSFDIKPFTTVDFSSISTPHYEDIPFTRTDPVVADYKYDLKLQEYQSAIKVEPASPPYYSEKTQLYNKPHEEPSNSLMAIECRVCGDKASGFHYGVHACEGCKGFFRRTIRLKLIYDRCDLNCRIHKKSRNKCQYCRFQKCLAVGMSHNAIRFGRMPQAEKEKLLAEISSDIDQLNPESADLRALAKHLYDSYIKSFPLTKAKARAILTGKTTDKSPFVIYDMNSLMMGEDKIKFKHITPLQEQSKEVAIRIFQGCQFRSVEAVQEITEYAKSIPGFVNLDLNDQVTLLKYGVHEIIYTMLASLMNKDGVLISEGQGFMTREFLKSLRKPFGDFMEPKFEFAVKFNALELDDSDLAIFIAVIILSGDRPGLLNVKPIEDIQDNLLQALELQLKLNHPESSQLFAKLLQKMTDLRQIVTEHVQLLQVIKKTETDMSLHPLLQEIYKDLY
Sequence of Vitamin D3 receptor (Homo sapiens) (P11473 whole entry, looked up): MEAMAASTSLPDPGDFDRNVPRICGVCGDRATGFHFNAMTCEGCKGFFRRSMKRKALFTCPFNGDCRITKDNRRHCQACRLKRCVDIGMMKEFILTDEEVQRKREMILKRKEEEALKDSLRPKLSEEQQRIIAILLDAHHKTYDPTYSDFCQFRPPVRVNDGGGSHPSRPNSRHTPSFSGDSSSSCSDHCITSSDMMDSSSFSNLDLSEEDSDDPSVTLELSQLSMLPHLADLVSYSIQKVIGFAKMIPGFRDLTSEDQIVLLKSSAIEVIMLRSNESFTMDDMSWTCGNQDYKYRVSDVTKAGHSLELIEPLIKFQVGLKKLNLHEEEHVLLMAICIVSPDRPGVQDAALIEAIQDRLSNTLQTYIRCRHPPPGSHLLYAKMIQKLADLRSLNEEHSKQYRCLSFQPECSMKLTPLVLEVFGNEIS
Sequence of Retinoic acid receptor RXR-alpha (Homo sapiens) (P19793 whole entry, looked up): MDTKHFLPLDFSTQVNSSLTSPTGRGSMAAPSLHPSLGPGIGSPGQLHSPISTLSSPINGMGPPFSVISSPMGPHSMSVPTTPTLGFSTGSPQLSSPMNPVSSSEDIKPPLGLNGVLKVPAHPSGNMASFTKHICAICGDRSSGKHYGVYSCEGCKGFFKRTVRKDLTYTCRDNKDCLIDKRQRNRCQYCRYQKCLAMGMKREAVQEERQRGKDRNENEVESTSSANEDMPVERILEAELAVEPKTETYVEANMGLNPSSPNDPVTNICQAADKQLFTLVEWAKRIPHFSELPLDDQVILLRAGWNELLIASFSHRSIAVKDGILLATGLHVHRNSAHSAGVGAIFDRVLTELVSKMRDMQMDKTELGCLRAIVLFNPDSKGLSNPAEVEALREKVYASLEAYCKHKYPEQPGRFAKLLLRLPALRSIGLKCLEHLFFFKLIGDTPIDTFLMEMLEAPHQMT
Sequence of Estrogen receptor (Homo sapiens) (P03372 whole entry, looked up): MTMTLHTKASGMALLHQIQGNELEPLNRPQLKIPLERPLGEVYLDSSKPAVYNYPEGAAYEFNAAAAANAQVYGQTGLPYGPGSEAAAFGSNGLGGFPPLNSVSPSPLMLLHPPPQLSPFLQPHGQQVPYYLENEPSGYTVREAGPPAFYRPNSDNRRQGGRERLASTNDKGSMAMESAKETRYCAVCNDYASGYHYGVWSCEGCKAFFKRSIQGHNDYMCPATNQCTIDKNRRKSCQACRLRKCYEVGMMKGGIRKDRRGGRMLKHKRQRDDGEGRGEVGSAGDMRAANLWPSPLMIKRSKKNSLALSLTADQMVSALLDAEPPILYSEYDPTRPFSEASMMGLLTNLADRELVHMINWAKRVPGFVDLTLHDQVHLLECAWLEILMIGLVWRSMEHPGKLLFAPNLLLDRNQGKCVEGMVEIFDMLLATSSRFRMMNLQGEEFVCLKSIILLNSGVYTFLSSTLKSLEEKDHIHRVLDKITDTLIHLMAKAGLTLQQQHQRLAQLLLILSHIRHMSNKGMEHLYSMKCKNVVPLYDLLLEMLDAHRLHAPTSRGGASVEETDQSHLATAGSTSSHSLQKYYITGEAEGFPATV
Sequence of Peroxisome proliferator-activated receptor delta (Homo sapiens) (Q03181 whole entry, looked up): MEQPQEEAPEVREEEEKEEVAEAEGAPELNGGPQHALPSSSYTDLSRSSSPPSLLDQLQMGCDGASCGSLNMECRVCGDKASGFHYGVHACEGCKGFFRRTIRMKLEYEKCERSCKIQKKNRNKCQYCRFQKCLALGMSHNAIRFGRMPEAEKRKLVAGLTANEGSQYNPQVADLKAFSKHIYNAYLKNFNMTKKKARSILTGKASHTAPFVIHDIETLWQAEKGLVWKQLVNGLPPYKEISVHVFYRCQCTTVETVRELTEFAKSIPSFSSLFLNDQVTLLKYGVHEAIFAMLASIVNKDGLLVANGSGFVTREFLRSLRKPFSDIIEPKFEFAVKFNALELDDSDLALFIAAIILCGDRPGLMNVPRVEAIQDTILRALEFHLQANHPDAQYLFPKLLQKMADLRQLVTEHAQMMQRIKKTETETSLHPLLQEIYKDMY

For the compound `CNC(=O)N(C)c1nnc(C(C)(C)C)s1`, the Potency result in [1], in [3], in test [5] and in test [8] was “inactive” in each case. Besides, the outcome in [2], in test [4] and in test [6] was inactive. In addition, in test [7], the activity change % (negative = inhibition) is -7.26%. Further, the activation in test [9] was -3.47%.
On to `COc1cc2c(cc1O)C[C@H]1c3c(cc(O)c(OC)c3-2)CCN1C`, for which the Potency in test [10] was 7940 nM (active).
As to `CC(=O)OCC(=O)[C@@H]1CC[C@H]2[C@H]3CC[C@H]4C[C@@H](O)CC[C@]4(C)[C@@H]3C(=O)C[C@@]12C`, the Potency result in the test on CP268, in the test on CP335, in the test on GB4, in the test on ICS, in the test on JCK and in the test with PC15 was “inactive” in each case. The Potency result with W2 was “inactive”.
For `C[N+]1([O-])[C@@H]2CC[C@H]1CC(OC(=O)[C@@H](CO)c1ccccc1)C2` (some centres undefined), the Potency entry in the test on CP260, in the test on CP268, with CP335, with GB4, with ICS and in the test on JCK was “inactive” each time. Moreover, the Potency result in the test with PC15 and with W2 was “inactive” each time.
For `C[C@@H]1O[C@H](O[C@@H]2C=C3CC[C@H]4[C@@H](CC[C@]5(C)[C@@H](c6ccc(=O)oc6)CC[C@]45O)[C@@]3(C)CC2)[C@@H](O)[C@H](O)[C@@H]1O`, the Potency result in the test with CP260, in the test on CP268, in the test on CP335, with GB4, in the test on ICS and in the test with JCK was “inactive” throughout. Further, in the test on W2, the Potency result is “inactive”.
On to `CN1CC[C@]2(C)c3cc(O)ccc3N(C)[C@@H]12`, for which the Potency in [10] is 25100 nM (active).
In the case of `COc1cc2c(cc1O)[C@H]1Cc3ccc(OC)c(O)c3CN1CC2`, the Potency in test [10] is 31.6 nM (active).
Turning to `CC(C)N(CC[C@@](C(N)=O)(c1ccccc1)c1ccccn1)C(C)C`, the Potency entry with CP260, in the test with CP268, in the test on CP335, with ICS, with JCK and with PC15 was “inactive” throughout.
For `CN(C)[C@@H]1C(=O)C(C(N)=O)=C(O)[C@]2(O)C(=O)C3=C(O)c4c(O)ccc(Cl)c4[C@](C)(O)[C@H]3C[C@@H]12`, the Potency entry with CP268, with GB4, in the test on JCK, in the test on PC15 and with W2 was “inactive” throughout.
For `Clc1ccc([C@@H](OCCN2CCCCC2)c2ccccc2)cc1`, the Potency in test [10] was 15.8 nM (active); with CP260, 3.16 µM (active); in the test on GB4 it was 5.73 µM (active); with ICS, 1.58 µM (active); with PC15, 3.16 µM (active); in the test with W2, 1.81 µM (active).
For the compound `CN1C[C@H](CO)C=C2c3cccc4[nH]cc(c34)C[C@@H]21`, in test [10], the Potency is 126 nM (active).
Consider `CN1Cc2c(ccc3c2OCO3)[C@@H]2[C@@H](O)Cc3cc4c(cc3[C@@H]21)OCO4`, for which, in test [10], the Potency is 199 nM (active) and 79.4 nM (active).
In the case of `CCN[C@]1(c2cccs2)CCCCC1=O`, the Potency entry in the test with CP260, in the test with CP268, with CP335, in the test on ICS, in the test with JCK and in the test with PC15 was “inactive” throughout.
